A selection: hits, their analogues and other compounds. The true share with any hit is near 2.2%.
EWS-Fli block = inhibitors of EWS/Fli oncoprotein transcriptional activity; hit rate 0.67% among 350,000; inhibition, % at 12.6 µM; A673 NR0B1-luciferase reporter, viability-normalised;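 active = mean inhibition of at least 50% after viability correction, with every replicate also passing that limit; inconclusive = mean reaches 50% but only one of two replicates passes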;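 also: firefly luciferase signal divided by Alamar Blue viability fluorescence both relative to DMSO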
EBV LMP1 NFkB = inhibitors of Epstein-Barr LMP1-induced NF-kappaB reporter; LMP1-induced NF-kappaB luciferase reporter cells, luminescence; inhibition, % at 12.5 µM; hit rate 0.69% among 350,000; AID 504558; in the data active = inhibition above about 41%; inconclusive = no clear call, values can overlap the other calls;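 also: 0% = neutral control wells and 100% = reference inhibitor control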
LGR2 inh = inhibitors of bursicon-induced Drosophila LGR2 receptor cAMP signaling; HEK293 LGR2, CRE-luciferase, bursicon-stimulated, 4 h; inhibition, % at 9.99 µM; hit rate 0.35% among 380,000; AID 720647;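 active = drop in luminescence signal, shown as inhibition above about 50% in the replicate tests, limit read from the data, passing the limit was not always enough; inconclusive = probably only some replicates passing the limit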;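 also: agonist challenge used bursicon conditioned medium at about half maximal strength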
Shn3 3UTR inh = reduces Shn3 3'UTR luciferase signal in osteoblasts; Clone20 osteoblast Shn3 3'UTR firefly luciferase, 24 h; inhibition, % at 12.5 µM; hit rate 0.52% among 360,000; AID 588674;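 active = mean inhibition of at least 75% with every replicate also reaching 75%; inconclusive = mean inhibition at least 75% but some replicate below; inactive = mean inhibition below 75%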;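 also: 0% = median of neutral control wells and 100% = pilot-screen positive control compound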
PAX8 inh HTS = PAX8 transcriptional activity inhibition; RMG-I TPO-luciferase reporter, SteadyGlo, 24 h; inhibition, % at 12.6 µM; hit rate 1.2% among 360,000; AID 652154;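 active = mean replicate inhibition at least 60% with every replicate also reaching 60%; inconclusive = only one of the two criteria is met; inactive = mean below 60% and not all replicates reaching 60%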;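 also: luciferase light reporting Pax8 driven TPO promoter activity; plate controls were median of neutral control wells for no effect and mitoxantrone controls for full effect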
MITF TRPM1 inh = inhibitors of MITF-driven TRPM1 promoter in melanoma cells | SK-MEL-5 TRPM1 promoter luciferase, 24 h | inhibition, % at 12.5 µM | hit rate 0.83% among 330,000 | AID 488899;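 active = mean inhibition across replicates of 60% or more, whatever share of single replicates reaches that level; inconclusive = some that reach 60%, reason not given; inactive = mean inhibition across replicates below 60%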
Numbers without * were called inactive; ? = inconclusive; · = not tested or not shown.

SMILES	EWS-Fli block	EBV LMP1 NFkB	LGR2 inh	Shn3 3UTR inh	PAX8 inh HTS	MITF TRPM1 inh
Cc1noc(C)c1S(=O)(=O)N(C)C[C@H]1OCCCC[C@@H](C)Oc2ccc(NS(=O)(=O)c3ccc(Cl)cc3)cc2C(=O)N([C@@H](C)CO)C[C@H]1C	9	·	-11	·	76*	·
O=C(Nc1ccc(N2CCN(C(=O)c3ccco3)CC2)c(Cl)c1)c1cc2ccccc2o1	·	27	·	90*	·	70*
CCOc1cc(/C=C/c2cccc[n+]2C)ccc1OCC(=O)Nc1ccc(C)cc1	-4	-1	-14	2	74*	-5
O=C(Nc1ccc(OCC(F)(F)C(F)F)c(C(F)(F)F)c1)c1ccccc1O	·	23	·	79	100*	63*
COC(=O)C[C@H]1C[C@@H]2c3cc(NC(=O)Nc4ccc(C(F)(F)F)cc4)ccc3O[C@@H]2[C@H](CO)O1	4	·	-15	·	-6	·
O=C(C[C@H]1C=C[C@@H](NS(=O)(=O)c2ccc(F)cc2)[C@@H](CO)O1)N1CCC(Cc2ccccc2)CC1	17	·	8	·	14	·
COc1ccc(C2NN=C(c3c[nH]c4ccccc34)C2O)cc1 (stereo unspecified)	-22	-3	-26	-15	18	3
COC(=O)C[C@H]1CC[C@@H]2[C@@H](COc3ccc(NC(=O)C4CCOCC4)cc3C(=O)N2C)O1	2	·	17	·	14	·
CCOC(=O)N1CCN(S(=O)(=O)c2ccc(C(=O)NNc3nc4c(C)cccc4s3)cc2)CC1	29	92*	35	41	81*	20
C[C@@H]1CN([C@@H](C)CO)C(=O)c2cc(NC(=O)CCN3CCOCC3)ccc2O[C@H]1CN(C)Cc1ccc2c(c1)OCO2	-4	·	-13	·	1	·
Cc1c(C#N)c(NC(=O)CCl)n(Cc2cccs2)c1C	?	-30	·	97*	40	77*
Cc1cc(C)c2sc(N(CCCN(C)C)C(=O)c3ccc(S(=O)(=O)N(C)C4CCCCC4)cc3)nc2c1	15	-6	13	1	·	90*
O=C(NC(Cc1c[nH]c2ccccc12)C(=O)Nc1ccc(OC(F)(F)F)cc1)c1cccs1 (stereo unspecified)	-18	15	22	16	52	6
Cc1noc(C)c1S(=O)(=O)Nc1cccc2c1O[C@H](CN(C)Cc1ccc3c(c1)OCO3)[C@H](C)CN([C@H](C)CO)C2=O	5	·	0	·	·	·
Cc1nc(C)c(C(=O)Nc2ncc([N+](=O)[O-])s2)o1	57*	49*	43	43	22	36
CCC(=O)N1C[C@@H](C)[C@H](OC)CN(C)C(=O)c2ccc(NC(=O)c3cc(C)on3)cc2OC[C@@H]1C	5	·	2	·	-8	·
Cc1ccc(NC(=O)c2ccc(Nc3c([N+](=O)[O-])cc([N+](=O)[O-])cc3[N+](=O)[O-])cc2)cc1	38	-3	85*	70	10	9
Cc1ccc(NC(=O)c2ccc(N/N=C/c3cccc(O)c3)c([N+](=O)[O-])c2)cc1	·	-26	·	-1	·	78*
O=C(Nc1ccc([N+](=O)[O-])cc1)Nc1ccc(OC(F)F)c(Cl)c1	·	68*	20	88*	83*	76*
COc1ccc(Cl)cc1NC(=O)CN(C)S(=O)(=O)c1cccs1	-1	47*	-3	10	2	10
Cc1cccc(C)c1NC(=O)c1cc(S(=O)(=O)N2CCc3ccccc32)cn1C	-8	1	8	-6	-15	6
CC(=O)Nc1ccc(-c2ccnc3c2CC(C(=O)NCc2cccc(Cl)c2)O3)cc1 (stereo unspecified)	70*	·	·	3	·	·
O=C(Nc1ccc(Cl)cc1)N[C@H]1CC[C@@H](CCNC(=O)c2ccccc2F)O[C@@H]1CO	-1	·	20	·	-11	·
C[C@@H]1CN([C@H](C)CO)S(=O)(=O)c2ccc(C#CC3CCCCC3)cc2O[C@@H]1CN(C)Cc1cccnc1	23	·	-14	·	·	·
CCC(=O)N1CCN(c2ccc(NC(=O)c3ccco3)cc2Cl)CC1	·	-4	-2	-30	-17	-27
SMILES	EWS-Fli block	EBV LMP1 NFkB	LGR2 inh	Shn3 3UTR inh	PAX8 inh HTS	MITF TRPM1 inh
O=S(=O)(N[C@H]1CC[C@@H](CCn2cc(C3(O)CCCC3)nn2)O[C@H]1CO)c1ccc(F)cc1	3	·	-13	·	2	·
C[C@H](CO)N1C[C@H](C)[C@H](CN(C)Cc2ccc(-c3ccccc3)cc2)Oc2ccc(NS(=O)(=O)c3ccc(F)cc3)cc2CC1=O	-14	·	-5	·	113*	·
Cc1noc(C)c1S(=O)(=O)N(C)C[C@@H]1Oc2c(NC(=O)c3nc4ccccc4s3)cccc2C(=O)N([C@@H](C)CO)C[C@@H]1C	-1	·	2	·	·	·
CN(CCOc1ccc(Cl)cc1)C(=O)c1cccc(S(=O)(=O)N2CCN(Cc3ccccc3)CC2)c1	17	18	8	91*	34	·
COc1ccc(S(=O)(=O)Nc2ccccn2)cc1	17	9	-1	-13	-1	0
CS(=O)(=O)Nc1ccc2c(c1)[C@@H]1C[C@@H](CC(=O)NCc3ccc(Oc4ccccc4)cc3)O[C@H](CO)[C@@H]1O2	53*	·	-12	·	31	·
C#CCOCCOCCOCCNc1nc(N2CCN(C(=O)CCCCCCCCCCNC(=O)Cn3cc(CCCCCN)nn3)CC2)nc(N2CCN(C(=O)CCCCCCCCCCNC(=O)[C@H]([C@@H](C)CC)n3cc(CCCCN=C(N)N)nn3)CC2)n1	·	-7	·	27	·	75*
COc1ccccc1S(=O)(=O)N(C)C[C@@H]1OCc2ccccc2-c2c(n(C)c3ccccc23)C(=O)N([C@@H](C)CO)C[C@H]1C	20	·	32	·	69*	·
Cc1ccc(S(=O)(=O)Nc2ccc3c(c2)C(=O)N([C@@H](C)CO)C[C@@H](C)[C@@H](CN(C)Cc2ccc4c(c2)OCO4)OCCCC[C@H](C)O3)cc1	3	·	11	·	72*	·
CCc1nn(C(C)C(=O)N2CCN(c3ccc(OC)cc3)CC2)c(=O)c2cc3occc3n12 (stereo unspecified)	55*	-3	13	-8	46	36
O=S(=O)(c1ccc(Br)cc1)N1CCN(c2cc(-c3ccccc3)nc3ncnn23)CC1	11	11	7	50	·	-11
c1ccc(-c2cc(CN3[C@@H]4CNC[C@H]3C4c3ccc(-c4ccncc4)cc3)no2)cc1 (stereo partly specified)	-2	·	-7	·	-9	·
Cc1ccc(N=CC2=C(O)CC(c3ccc(Cl)cc3)CC2=O)cc1 (stereo unspecified)	6	-10	12	0	146*	-2
CN(C)CCNC(=O)c1cccc2ccc(-c3ccc(-c4ccccc4)cc3)nc12	24	-2	4	-5	41	70*
O=C(NCc1ccc2c(c1)OCO2)c1nc(S(=O)(=O)Cc2ccccc2F)ncc1Cl	·	11	8	95*	36	91*
Cc1ccc(Nc2nc(-c3ccccc3)cs2)nc1	16	-59	60*	14	-42	-1
C[C@H](NC(=O)C[C@H]1C[C@@H]2c3cc(NC(=O)C4CCC4)ccc3O[C@@H]2[C@H](CO)O1)c1ccccc1	2	·	9	·	1	·
COc1ccc(NC(=O)CCS(=O)(=O)c2ccc3c(c2)CCN3C(C)=O)cc1	-14	58*	6	4	1	8

Bioassay records (PubChem)
